HT1080 IDH1KD tx: toxicity to HT-1080 IDH1 knockdown cells (counter line); AID 686971; HT-1080 IDH1 knockdown viability, ATP luminescence, 48 h; 360,000 tested, 2% active; Potency, µM (top dose mostly 46.1 µM), actives largely listed as cytotoxic
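Viability of IDH1-knockdown HT-1080 fibrosarcoma cells was assessed by CellTiter-Glo after 48 h at 37 °C with titrated compound; concentration-effect curves were classified by fit quality and response size.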
TGFb inhibitor: blocks TGF-b signaling; Potency, µM (highest dose often 46.1 µM), hits mostly inhibitors; 410,000 tested, 1.2% active; HepG2 CAGA-GFP TGF-b/SMAD3 reporter, GFP fluorescence, 18 h; TGF-beta stimulated, 500 pg/mL final; further: nearly all actives have a fitted effect of over 65% in size
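GFP signal (ex488/em500-530) from TGF-beta-stimulated HEPG2 CAGA-GFP cells, 500 pg/mL final, 18 h at 37 degrees C in DMEM plus 1% FBS, normalized to unstimulated and DMSO-stimulated controls.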
S2 tox: cell viability loss in ATXN counter-screen | S2 cells (HEK-293 line with an ATXN2-luciferase reporter) viability, CellTiter-Fluor protease fluorescence, 24 h | Potency, µM (highest dose often 56.7 µM), most hits filed as cytotoxic | 400,000 tested, 0.49% active; further: nearly all actives have a fitted effect of over 40% in size
HepG2 tox: kills HepG2 cells in TGF-b inhibitor counter-screen. HepG2 CAGA-GFP viability, ATP luminescence, 18 h. Potency, µM (highest dose often 46.1 µM), most hits filed as cytotoxic. 410,000 tested, 0.76% active. AID 588856
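HepG2 CAGA-GFP cells (1000/well, DMEM with 1% FBS) received compound, then TGF-beta at 500 pg/mL final, and were incubated 18 hours at 37 degrees C. Viability was read by CellTiter-Glo luminescence. Media-only wells were set as complete cell-killing and DMSO as no toxicity.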
ATXN2 expr inh: reduces ATXN2 reporter expression in HEK-293 cells. Potency, µM (top dose mostly 57 µM), actives largely listed as inhibitors. HEK-293 ATXN2-luciferase reporter, luminescence, 24 h. 360,000 tested, 0.72% active. AID 1745845; further: nearly all actives have a fitted effect of over 55% in size
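qHTS (up to 57 uM final) was run with 24 h compound exposure of reporter cells at 37 °C. Each well was multiplexed: SteadyGlo luminescence measured ATXN2-luciferase expression after a fluorogenic Gly-Phe-AFC viability readout (25 uM final).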
HT1080NT lethal: kills 2HG-producing HT-1080-NT fibrosarcoma cells. AID 686970. HT-1080-NT fibrosarcoma viability, CellTiter-Glo ATP luminescence, 48 h. 360,000 tested, 1.6% active. Potency, µM (doses to about 46.1 µM), usual class: cytotoxic;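 further: NT is the 2HG producing partner of a matched IDH1 knockdown line; nearly all actives have a fitted effect of over 55% in size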
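Toxicity toward the 2HG-producing NT line was scored as %Activity, normalised to DMSO and no-cell wells, from CellTiter-Glo luminescence after 48 hours' treatment.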
Of the large screens only hits and unclear results are named; the others gave an inactive call. In the library only some 3.8% were active in any assay of this set; here they are far more common. The call rests on the fitted dose curve; in most records, active means well fitted curve in the direction sought with a large enough effect; inconclusive means small, poorly fitted or top-dose-only effect, or another doubt; inactive means no such curve, though single readings can be large; an effect the other way counts as inactive or inconclusive.

O=C(C[N+]1(CCc2ccccc2)CCOCC1)c1cccc([N+](=O)[O-])c1	none (no result: HT1080 IDH1KD tx, S2 tox, ATXN2 expr inh, HT1080NT lethal)
COc1ccc(-c2nnc(NC(=O)c3ccc(S(=O)(=O)N4CCCc5ccccc54)cc3)o2)cc1	HT1080 IDH1KD tx 11µM, TGFb inhibitor inconclusive, ATXN2 expr inh inconclusive, HT1080NT lethal 11µM
c1ccc(CCCNCCCn2cnc3c(OCc4ccccc4)ncnc32)cc1	HT1080 IDH1KD tx inconclusive, TGFb inhibitor inconclusive, S2 tox 25.1µM, ATXN2 expr inh inconclusive
COc1ccccc1/C=N/Nc1cc(C)nc(N2CCOCC2)n1	none (no result: ATXN2 expr inh)
COc1cccc(/C=N/Nc2nc(Nc3ccccc3)nc(-n3nc(C)cc3C)n2)c1O	HT1080 IDH1KD tx 7.3µM, TGFb inhibitor 1.6µM, S2 tox inconclusive, ATXN2 expr inh inconclusive, HT1080NT lethal 6.5µM
CN1c2ccccc2N(C)C1c1ccc2c(c1)OCO2	HT1080 IDH1KD tx inconclusive
CC1(C)CC(=O)C(N=Nc2ccc(C(F)(F)F)cc2[N+](=O)[O-])=C(O)C1	TGFb inhibitor 12.6µM, S2 tox inconclusive, ATXN2 expr inh inconclusive
CC(C)Cn1nc(NC(=O)c2cccs2)c2cc3ccccc3nc21	TGFb inhibitor inconclusive (no result: S2 tox, ATXN2 expr inh)
Cc1ccc2nc(/C(C#N)=C/c3ccc(-c4cccc(Cl)c4)o3)[nH]c2c1	HepG2 tox 8.91µM, ATXN2 expr inh inconclusive (no result: HT1080 IDH1KD tx, HT1080NT lethal)
CS(=O)(=O)c1sc(C#N)c2c1C(=O)CC(c1ccccc1)C2 (stereo not given)	HT1080 IDH1KD tx 23µM, TGFb inhibitor inconclusive, S2 tox 6.3µM, ATXN2 expr inh 5µM, HT1080NT lethal 6.5µM
CC(C)(C)OC(=O)NCCc1nnc(SCc2ccccc2Cl)o1	none
O=C1[C@H](Cc2ccccc2)NC/C=C\C[C@@H](c2ccc(Cl)cc2)N1Cc1ccccc1	TGFb inhibitor inconclusive, HepG2 tox 8.9µM (no result: HT1080 IDH1KD tx, S2 tox, ATXN2 expr inh, HT1080NT lethal)
Cc1cnc(SCC2CCCO2)nc1C1CCCN(C(=O)c2ccc(S(N)(=O)=O)cc2)C1 (stereo not given)	none (no result: HT1080 IDH1KD tx, TGFb inhibitor, HepG2 tox, ATXN2 expr inh, HT1080NT lethal)
CCN(CC)CCNC(=O)c1ccc2c(=O)n3nc(Nc4ccccc4OC)sc3nc2c1	TGFb inhibitor inconclusive, S2 tox inconclusive, ATXN2 expr inh 16µM (no result: HT1080 IDH1KD tx, HT1080NT lethal)
Cc1onc(-c2c(F)cccc2Cl)c1-c1nnc(-c2ccc(C(F)(F)F)cc2)o1	HT1080 IDH1KD tx 25.9µM, TGFb inhibitor inconclusive, S2 tox inconclusive
C[C@@H]1CN(Cc2ccc3c(c2)CN(Cc2cn[nH]c2-c2ccccc2)CCO3)C[C@H](C)O1	none (no result: HT1080 IDH1KD tx, TGFb inhibitor, HepG2 tox, ATXN2 expr inh, HT1080NT lethal)
CCCn1nc([N+](=O)[O-])c(C(C#N)c2nc3ccccc3s2)c(Cl)c1=O (stereo not given)	HT1080 IDH1KD tx 1.1µM, TGFb inhibitor inconclusive, HepG2 tox 11µM, HT1080NT lethal 2.8µM
Cc1ccc(S(=O)(=O)NCc2ccncc2)cc1	HT1080 IDH1KD tx 6.5µM, TGFb inhibitor inconclusive
COc1ccc(CCC(=O)Nc2c(-c3ccc(N(C)C)cc3)[nH][nH]c2=O)cc1	TGFb inhibitor inconclusive, S2 tox inconclusive, ATXN2 expr inh 20µM
CC(=O)c1cccc(NC(=O)Nc2cnn(Cc3ccc(Cl)cc3Cl)c2)c1	HT1080 IDH1KD tx 14µM, TGFb inhibitor inconclusive, HT1080NT lethal inconclusive
Cc1noc(C)c1COc1cccc(C(=O)OC(C)C(=O)Nc2ccc3c(c2)OCO3)c1 (stereo not given)	HT1080 IDH1KD tx 5µM, S2 tox inconclusive, HT1080NT lethal 10µM
C[C@@H](Nc1nc(Cl)nc2nc[nH]c12)c1ccccc1	none (no result: HT1080 IDH1KD tx, S2 tox, ATXN2 expr inh, HT1080NT lethal)
CC(=O)n1cc(N(C(=O)CCl)c2ccc([N+](=O)[O-])cc2)c2ccccc21	HT1080 IDH1KD tx inconclusive, TGFb inhibitor inconclusive, S2 tox 28µM, HepG2 tox 10µM, ATXN2 expr inh inconclusive, HT1080NT lethal 23µM
Cc1ccc(-c2nc3sc(CCNS(=O)(=O)c4cc(F)ccc4F)c(C)n3n2)cc1	TGFb inhibitor 6.3µM (no result: HT1080 IDH1KD tx, S2 tox, ATXN2 expr inh, HT1080NT lethal)
Cc1ccc(-n2nnnc2CNC(=O)c2ccc(F)cc2)cc1C	none (no result: HT1080 IDH1KD tx, S2 tox, ATXN2 expr inh, HT1080NT lethal)
CCc1cccc(-n2nnc(-c3nsc(NC(=O)c4cccc(OC)c4)n3)c2C)c1	none (no result: HT1080 IDH1KD tx, HT1080NT lethal)
CC(=O)Oc1c(S(=O)(=O)c2ccccc2)c(C)nn1C(C)(C)C	S2 tox inconclusive
CCc1ccc(NC(=O)COCc2cc(-c3ccc(F)cc3)on2)cc1	none (no result: HT1080 IDH1KD tx, HT1080NT lethal)
Clc1cccc(Cc2c(-c3cccc(Br)c3)nc3ccc(Br)cn23)c1	TGFb inhibitor inconclusive, S2 tox inconclusive
O=C(O)C(O)Cc1ccc(O)c(O)c1 (stereo not given)	none (no result: HT1080 IDH1KD tx, TGFb inhibitor, S2 tox, HepG2 tox, HT1080NT lethal)
N#CC1=C(N)NC(SCC(=O)Nc2ccc(Br)cc2)=C(C#N)C12CCCCC2	HT1080 IDH1KD tx inconclusive, TGFb inhibitor 18µM, HT1080NT lethal inconclusive
CCC1C(=O)NCCN1Cc1ccc2c(c1)CN(Cc1ccc3c(c1)OCCO3)CCO2 (stereo not given)	none (no result: HT1080 IDH1KD tx, TGFb inhibitor, HepG2 tox, ATXN2 expr inh, HT1080NT lethal)
CO/N=C/NC(=O)NOCc1ccc(Cl)cc1Cl	none
Cc1sc2ncnc(Sc3ccccc3C(=O)O)c2c1C	none (no result: ATXN2 expr inh)
O=C(Cc1cccc2ccccc12)N/N=C/c1ccc2cccc(O)c2n1	HT1080 IDH1KD tx 23µM, TGFb inhibitor inconclusive, ATXN2 expr inh inconclusive, HT1080NT lethal inconclusive
CN1N=C(C(C)(C)C)CC1=O	HT1080 IDH1KD tx 18.4µM, TGFb inhibitor inconclusive, HT1080NT lethal inconclusive

Screening results: PubChem, National Center for Advancing Translational Sciences (NCATS)
